# Screens: PubChem, National Center for Advancing Translational Sciences (NCATS)
# HT1080 IDH1KD tx: toxicity to HT-1080 IDH1 knockdown cells (counter line). actives 2% (n = 360,000). AID 686971. HT-1080 IDH1 knockdown viability, ATP luminescence, 48 h. Potency, µM (top dose mostly 46.1 µM), usual class: cytotoxic
#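 Cytotoxicity counter-line: IDH1KD HT-1080, 48 h, CellTiter-Glo. Curves classed by r2, magnitude and activity.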
# ALOX12 inh: blocks human arachidonate 12S-lipoxygenase; purified 12hLO, xylenol orange hydroperoxide absorbance; actives 1.1% (n = 580,000); Potency, µM (series often up to 108 µM), hits mostly inhibitors; P18054
# Target sequence (P18054 whole entry, looked up): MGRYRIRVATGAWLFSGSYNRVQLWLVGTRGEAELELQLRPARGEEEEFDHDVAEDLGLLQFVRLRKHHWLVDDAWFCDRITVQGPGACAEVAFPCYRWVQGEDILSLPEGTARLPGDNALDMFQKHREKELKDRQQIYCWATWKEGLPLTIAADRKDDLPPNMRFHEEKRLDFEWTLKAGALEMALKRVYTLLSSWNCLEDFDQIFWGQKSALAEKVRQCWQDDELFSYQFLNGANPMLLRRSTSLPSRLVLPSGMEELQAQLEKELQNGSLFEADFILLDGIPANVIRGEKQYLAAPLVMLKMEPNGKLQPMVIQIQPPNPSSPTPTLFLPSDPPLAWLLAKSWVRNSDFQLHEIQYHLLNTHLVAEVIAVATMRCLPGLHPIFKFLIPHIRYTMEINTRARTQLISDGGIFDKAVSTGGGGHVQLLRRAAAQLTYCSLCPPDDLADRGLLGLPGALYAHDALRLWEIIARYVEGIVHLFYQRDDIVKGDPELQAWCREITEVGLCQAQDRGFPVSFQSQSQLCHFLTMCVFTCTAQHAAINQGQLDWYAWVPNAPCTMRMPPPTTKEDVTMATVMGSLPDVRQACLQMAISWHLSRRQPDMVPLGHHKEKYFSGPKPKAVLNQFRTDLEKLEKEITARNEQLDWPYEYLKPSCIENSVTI
#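 Hydroperoxide product was detected by ferrous iron/xylenol orange as the 573 to 405 nm absorbance ratio. Arachidonic acid at 40 uM (final) was turned over for 30 min at room temperature by 150 nM human 12hLO, pH 7.0 Hepes buffer, after 15 min compound preincubation.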
# TDP1 cell CPT: growth inhibition of DT40 Tdp1-/-;hTDP1 cells with camptothecin (screen for TDP1 inhibitors); chicken DT40 Tdp1-/-;hTDP1 cells + 20 nM CPT, ATP luminescence, 48 h; Potency, µM (top dose mostly 46.2 µM), actives largely listed as inhibitors; actives 12% (n = 420,000); AID 686979; also: nearly all actives have a fitted effect of over 55% in size
#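 Cell growth measured by CellTiter-Glo luminescence after a minimum 48 h, 37 C compound exposure with 20 nM CPT in Tdp1-knockout DT40 cells stably expressing hTDP1, seeded 400/well; qHTS titration format.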
# DT40 TDP1 no CPT: qHTS for Inhibitors of human tyrosyl-DNA phosphodiesterase 1 (TDP1): qHTS in cells in absence of CPT; DT40 Tdp1-/- hTDP1 cells, no CPT, ATP luminescence, 48 h; Potency, µM (doses to about 46.2 µM), actives largely listed as inhibitors; actives 15% (n = 420,000); also: nearly all actives have a fitted effect of over 55% in size
#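 Chicken DT40 Tdp1-/- cells stably complemented with human TDP1 were seeded at 400 cells/well with DMSO in place of 20 nM camptothecin. After compound pinning, cells grew at least 48 hr at 37 °C; viability read by CellTiter-Glo luminescence.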
# IL1B secr inh: inhibitors of inflammasome signaling (IL-1 beta secretion); AID 743279; THP-1 LPS/ATP IL-1B secretion, AlphaLISA, 16 h; stronger effect = lower value; actives 4.7% (n = 360,000); activity change, % at 57.5 µM; in the data active = activity change below about -50%; inconclusive = mostly about -30% to -49%
#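 THP-1 cells pretreated 1 hr with compounds (up to 57.5 uM final), then stimulated with LPS (250 ng/mL final) plus ATP (1.25 mM final); secreted IL-1B measured by AlphaLISA after 16 hr, decreased signal indicating inhibition.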
# HT1080-NT tox: kills 2HG-producing HT-1080-NT fibrosarcoma cells | HT-1080-NT fibrosarcoma viability, CellTiter-Glo ATP luminescence, 48 h | Potency, µM (series often up to 46.1 µM), hits mostly cytotoxic | actives 1.6% (n = 360,000) | AID 686970;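 also: NT is the 2HG producing partner of a matched IDH1 knockdown line; nearly all actives have a fitted effect of over 55% in size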
#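 Compounds were tested in concentration-response format on HT-1080-NT cells for 48 hours at 37 degrees C. Cell viability came from CellTiter-Glo luminescence; curves were classified by r2, response magnitude and activity.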
# A number is an active result; – = inactive; ? = inconclusive; · = no result shown; [ ] = remark or other dose. The full list was thinned out, with hits kept by preference. Unless noted, calls follow the shape of the dose curve; as a rule, active = well fitted curve in the direction sought with a large enough effect; inconclusive = small, poorly fitted or top-dose-only effect, or another doubt; inactive = no such curve, though single readings can be large; an effect the other way counts as inactive or inconclusive.
SMILES,HT1080 IDH1KD tx,ALOX12 inh,TDP1 cell CPT,DT40 TDP1 no CPT,IL1B secr inh,HT1080-NT tox
O=[N+]([O-])c1cc(S(=O)(=O)N2CCCCCC2)ccc1F,?,–,7.3µM,10µM,?,?
O=C(CSc1nc2nc3c(cc2c(=O)n1-c1ccccc1)CCCC3)Nc1ccccc1,–,–,?,?,–,–
Cc1c(-c2ccccc2)oc2c(C(=O)OCC(=O)NC3CCCC3)cccc2c1=O,·,–,·,·,·,·
CCCCN1C(=O)C2(CCN(C(=O)CC(C)(C)C)CC2)Nc2ccccc21,·,–,·,·,·,·
CCOC(=O)c1ccc2ncc(C(=O)OCC)c(NCCCOC(=O)c3ccc(Cl)cc3)c2c1,·,–,·,·,·,·
CCn1ccc(C(=O)N2CC(N(C3CCOCC3)S(C)(=O)=O)C2)n1,·,–,·,·,·,·
O=C(c1cccs1)c1cn(CC(=O)N2CCc3ccccc3C2)c2ccccc12,?,–,23.1µM,?,–,–
Cc1ccc(NC(=O)c2ncn(CCCN(CCCn3cnc(C(=O)Nc4ccc(C)c(C)c4)n3)Cc3ccc4[nH]ccc4c3)n2)cc1C,20.6µM,–,?,14.6µM,–,16.4µM
O=C1N[C@@H](Cc2ccccc2)C(=O)N2CCC[C@@H]12,–,–,–,–,–,–
O=C(Nc1ccc(F)cc1)c1cccc(N2C(=O)C3C4C=CC(C4)C3C2=O)c1 (stereo not drawn),–,–,–,?,–,–
CCc1ccc(NS(=O)(=O)c2c(-c3ccccc3)csc2C(=O)OC)cc1,·,–,?,23µM,·,·
Cc1ccc2c(c1)N(Cc1ccccc1)C(=O)C(C)S2 (stereo not drawn),?,–,–,–,–,–
CC1=C/C(=N\OS(=O)(=O)c2ccccc2)C(C)=CC1=O,9.2µM,–,0.581µM,0.82µM,-98.3,4.61µM
CC(C)n1cnc2nc(CSc3ccc(NC(=O)c4cccc(F)c4)cc3)cc(=O)n21,·,–,·,·,·,·
CC(C)(C)c1ccc(OCCn2nc(C(=O)O)c3ccccc3c2=O)cc1,–,–,16µM,21µM,–,–
Cc1cc(C)c(N2CCN(S(=O)(=O)N3CCCCCC3)CC2)c(C)c1,?,–,?,18µM,–,?
CCN(CC)CCn1c(=N)n(CC(=O)c2ccc(Br)s2)c2ccccc21,23µM,?,5.8µM,7.3µM,·,23µM
O=C1N(Cc2cccc(Cl)c2)C[C@@H]2C[C@@H](c3ccc4nonc4c3)N3CCC[C@@]123,–,–,?,18.4µM,–,–
Cc1ccc(OCc2nnc(SCC(=O)c3ccccc3)n2Cc2ccco2)cc1,–,–,23µM,18µM,–,–
CCCNc1c(NC(=O)c2ccc(Br)o2)c(=O)oc2ccccc12,·,–,·,·,·,·
COC(=O)c1ccc(NC(=O)Cn2ncn3nc(-c4cc(C)ccc4C)cc3c2=O)cc1,·,–,·,·,·,·
CCCCOc1ccc2c(C)c(C)c(=O)oc2c1C,·,–,·,·,·,·
N#Cc1cccc(NC(=O)CNc2cccc(S(=O)(=O)N3CCCCC3)c2)c1,–,–,?,?,–,?
Clc1ccccc1OCCN1CCC(Cc2ccccc2)CC1,–,?,?,?,?,–
C/C(=N\NC(=S)NC1CCCCC1)c1ccc(OC(F)F)cc1OC(F)F,?,28µM,26µM,26µM,?,?
SMILES,HT1080 IDH1KD tx,ALOX12 inh,TDP1 cell CPT,DT40 TDP1 no CPT,IL1B secr inh,HT1080-NT tox
Cc1ccc(N2CCN(C(=O)c3c(C)oc4ncn(CC(C)C)c(=O)c34)CC2)c(C)c1,·,?,29µM,7.3µM,·,·
Cc1ccccc1Nc1nn2c(=O)c3ccc(C(=O)NCC(C)c4ccccc4)cc3nc2s1 (stereo not drawn),·,–,14.6µM,14.6µM,·,·
Cc1cc(/C=C\c2ccccc2)nc2ccccc12,–,–,–,–,-52.3,–
CCOc1ccc(NC(=O)CCn2c(-c3ccc(F)cc3)cc(C(C)=O)c2C)cc1,·,–,21µM,23µM,·,·
COc1ccc2c(c1)cc(C(=O)Nc1cccc(Cl)c1)n2C,·,–,·,·,·,·
CCOC(=O)C1(C)CCN1C(=O)c1ccc(-c2ccccc2)cc1 (stereo not drawn),–,–,–,15µM,–,–
